ASK1 primary – human ASK1 kinase inhibition, primary screen. Q99683. AlphaScreen MKK6 phosphorylation by ASK1, luminescence. inhibition, % at 7.44 µM. 22,000 tested, 0.99% active. AID 1159602; in the data active = inhibition above about 35%;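 also: 0% = median of compound wells and 100% = no enzyme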
ULK1 primary – human ULK1 kinase inhibition, primary screen; O75385; AlphaScreen Atg13 phosphorylation by ULK1, luminescence; inhibition, % at 5.96 µM; 30,000 tested, 1.9% active; AID 1259251; in the data active = inhibition above about 43%;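 also: 0% = median of compound wells and 100% = no enzyme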
Target sequence (O75385 whole entry, looked up): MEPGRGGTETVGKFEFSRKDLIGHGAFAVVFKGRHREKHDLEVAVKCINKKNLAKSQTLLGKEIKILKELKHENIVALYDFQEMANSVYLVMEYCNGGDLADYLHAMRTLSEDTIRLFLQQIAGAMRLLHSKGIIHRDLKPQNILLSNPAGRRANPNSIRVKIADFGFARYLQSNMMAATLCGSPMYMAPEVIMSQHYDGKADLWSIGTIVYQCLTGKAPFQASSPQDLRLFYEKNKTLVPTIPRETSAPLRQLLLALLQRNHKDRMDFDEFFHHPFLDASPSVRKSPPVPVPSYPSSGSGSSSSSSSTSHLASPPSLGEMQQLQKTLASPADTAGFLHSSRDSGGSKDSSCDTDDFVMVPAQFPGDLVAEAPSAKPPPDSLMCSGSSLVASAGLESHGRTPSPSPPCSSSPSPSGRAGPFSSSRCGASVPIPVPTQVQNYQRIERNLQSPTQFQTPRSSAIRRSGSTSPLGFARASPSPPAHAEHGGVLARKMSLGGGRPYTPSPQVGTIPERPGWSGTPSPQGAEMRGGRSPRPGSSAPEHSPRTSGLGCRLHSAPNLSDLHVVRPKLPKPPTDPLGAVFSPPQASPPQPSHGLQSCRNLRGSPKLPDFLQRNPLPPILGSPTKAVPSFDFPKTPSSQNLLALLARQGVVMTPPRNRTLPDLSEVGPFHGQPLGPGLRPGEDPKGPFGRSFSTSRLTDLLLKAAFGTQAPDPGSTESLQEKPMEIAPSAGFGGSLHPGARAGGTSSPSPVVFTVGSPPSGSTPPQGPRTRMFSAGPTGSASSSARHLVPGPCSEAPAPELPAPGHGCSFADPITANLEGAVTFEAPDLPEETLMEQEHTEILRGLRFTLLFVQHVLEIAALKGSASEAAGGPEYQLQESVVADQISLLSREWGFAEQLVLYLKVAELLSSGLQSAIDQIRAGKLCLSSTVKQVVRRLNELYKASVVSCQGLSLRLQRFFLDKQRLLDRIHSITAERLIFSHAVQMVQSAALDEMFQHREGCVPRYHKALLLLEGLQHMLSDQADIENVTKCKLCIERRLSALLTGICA
Starred values were filed as active, the others as inactive. Most compounds without a hit are left out; they make up all but 2.5% or so of the library.

Screening CCCCCC(=O)NNC(=O)c1c(O)c2ccccc2[nH]c1=O returned ULK1 primary -3.
`Cc1cnc(Nc2ccccc2)nc1NCc1ccccc1` gave ASK1 primary 6 and ULK1 primary 3.
c1ccc(-c2nc3ncnc(Nc4ccc(N5CCOCC5)cc4)c3[nH]2)cc1 was read as ASK1 primary 15 and ULK1 primary -1.
COc1ccc(-c2nc(NCCc3ccc(O)cc3)nc(OC)n2)cn1 was read as ASK1 primary 7 and ULK1 primary -6.
CN(C)CCN(C)c1nc(C2COc3ccccc3O2)nc2ccc(-c3cn[nH]c3)cc12 (stereo not given) was read as ASK1 primary 28 and ULK1 primary 12.
`CS(=O)(=O)Nc1ccc(-c2ccnc(Nc3ccc(-n4cncn4)cc3)n2)cc1` gave ASK1 primary 7 and ULK1 primary 67*.
`CC1(C)CC1C(N)=O` (stereo not given) gave ULK1 primary 6.
Screening CCNc1nc(NCCc2ccc(O)cc2)c2[nH]cnc2n1 returned ASK1 primary 13 and ULK1 primary -5.
N#Cc1cc(-c2ccnc(Nc3ccc(N4CCOCC4)cc3)n2)cc(N2CCN(C3CC3)CC2)c1 was read as ASK1 primary -6 and ULK1 primary 8.
Screening COc1ccc(-c2cccc(C(=O)NCCCN3CCCC3=O)c2)cn1 returned ASK1 primary 4 and ULK1 primary 4.
`Cc1ccc(-c2ncn(-c3ccc(Nc4nccc(-c5ccc(NS(C)(=O)=O)cc5)n4)cc3)n2)cn1` gave ASK1 primary 3 and ULK1 primary 12.
N[C@@H](Cc1ccc(O)c(O)c1)C(=O)O was read as ULK1 primary 32.
`NC(=O)c1ccccc1Nc1cc(Oc2ccccc2F)ncc1C(F)(F)F` gave ASK1 primary 1 and ULK1 primary -8.
Screening O=C(Nc1ccc2[nH]ncc2c1)C1CCNC1 (stereo not given) returned ASK1 primary -9 and ULK1 primary 12.
For CCN(CC)CCNC(=O)c1ccc(Nc2cc(Nc3ccccc3C(=O)NC)c(C(F)(F)F)cn2)c(OC)c1 the results were ASK1 primary 19 and ULK1 primary 90*.
Screening Cn1c(Nc2nc(NCCc3ccc(O)cc3)c3ncn(C4CCCCC4)c3n2)nc2ccccc21 returned ASK1 primary -2 and ULK1 primary 44*.
Screening CC(=O)Nc1ccc(Nc2nc(NCc3ccc4c(c3)OCO4)nc3c2ncn3C(C)C)cc1 returned ASK1 primary 15 and ULK1 primary 8.
`COc1ccc(C2(CNC(=O)c3cc([N+](=O)[O-])cc([N+](=O)[O-])c3)CCOCC2)cc1OC` gave ULK1 primary 9.
Screening O=c1[nH]c(-c2cc(Br)ccc2F)nc2nccnc12 returned ASK1 primary 0 and ULK1 primary -11.
CCC(=O)c1c(O)cc(O)cc1O was read as ULK1 primary 62*.
O=C1CCCN1CCCNc1nc(Nc2ccccc2)nc2nc[nH]c12 was read as ASK1 primary -17 and ULK1 primary 46*.
`FC(F)(F)c1cc2[nH]c(C3COc4ccccc4O3)nc2cc1-c1ccncc1` (stereo not given) gave ASK1 primary 0 and ULK1 primary -4.
For COc1cc(N2CCOCC2)ccc1Nc1cc(Nc2ccccc2C(N)=O)c(C)cn1 the results were ASK1 primary 0 and ULK1 primary 31.
For N[C@H]1CCC[C@@H](C(=O)Nc2ccc3cnccc3c2)C1 the results were ASK1 primary 6 and ULK1 primary 66*.
For O=C(NC1CC1)c1ccc(-c2nc(NCc3cccnc3)c3[nH]cnc3n2)cc1 the results were ASK1 primary -11 and ULK1 primary 15.
For COc1ccc(-c2ncc(C(=O)NCc3ccccc3)s2)cn1 the results were ASK1 primary 1 and ULK1 primary 5.
`c1cc(-c2cncc(N3CCOCC3)c2)nc(Nc2ccc(-n3cncn3)cc2)n1` gave ASK1 primary 17 and ULK1 primary 11.
CNC(=O)c1ccccc1Nc1cc(Nc2cccnc2)ncc1C(F)(F)F was read as ASK1 primary -1 and ULK1 primary 61*.
Screening COc1cccc(CNC(=O)c2c(C)nc3ccc(-c4ccnc(N)n4)cn23)c1 returned ASK1 primary 5 and ULK1 primary 11.
Screening Nc1cccc(-c2cccc(C(=O)NC3CC3)n2)c1 returned ASK1 primary 8 and ULK1 primary 1.
For Cn1cc(-c2ccc3cnc(Nc4ccc(-n5ccnc5)cc4)nc3c2)cn1 the results were ASK1 primary -4 and ULK1 primary 88*.
`Cc1cnc(CNc2nc3ccccc3n3ccnc23)cn1` gave ULK1 primary 12.
For Cn1cc(-c2ccc3cnc(Nc4ccc(C(=O)N5CCOCC5)cc4)nc3c2)cn1 the results were ASK1 primary -3 and ULK1 primary 73*.
Cc1cnc(Nc2ccc(N3CCOCC3)cc2)nc1Nc1ccccc1C(N)=O was read as ASK1 primary -59 and ULK1 primary 95*.
For O=C(Nc1ccc(N2CCOCC2)cc1)c1ccc2nc(Nc3ccc(N4CCOCC4)cc3)sc2c1 the results were ASK1 primary 6 and ULK1 primary 2.
Screening NNCCc1ccccc1 returned ULK1 primary -10.
Screening O=C(NCc1cccc2ccccc12)NCc1nnnn1-c1ccc(F)cc1 returned ULK1 primary -4.
`Cn1cc(-c2nc(Nc3ccc(-n4cnc(N5CCC(O)CC5)n4)cc3)ncc2F)cn1` gave ASK1 primary -40 and ULK1 primary 58*.
O=C(NC1CC1)c1ccc(-c2nc(NCc3cccc(C(F)(F)F)c3)c3ncn(-c4ccsc4)c3n2)cc1 was read as ASK1 primary 8 and ULK1 primary -19.
O=C(Nc1ccc(N2CCOCC2)cc1)c1cccc(Nc2ccc(-n3ccnc3)cc2)n1 was read as ASK1 primary -3 and ULK1 primary 50*.
COc1nc(N/N=C/c2cccc3ccccc23)nc(N2CCOCC2)n1 was read as ULK1 primary -8.
CC(=O)Nc1ccc(Nc2nc(Nc3ccc(N4CCOCC4)cc3)nc3c2ncn3C2CCCCC2)cc1 was read as ASK1 primary 8 and ULK1 primary 48*.
`CS(=O)(=O)c1ccc(-c2ccnc(Nc3ccc(C(N)C(F)(F)F)cc3)n2)cc1` (stereo not given) gave ASK1 primary -21 and ULK1 primary 20.
`O=C(NCCOc1ccccc1)c1ccc2nc(NC3CCC(O)CC3)sc2c1` (stereo not given) gave ASK1 primary 16 and ULK1 primary -13.
Screening COc1cnc(Nc2ccc(N3CCOCC3)cc2)nc1Nc1ccccc1C(N)=O returned ASK1 primary -83 and ULK1 primary 85*.
For Cc1nc(C)n(-c2ccc(Nc3nccc(-c4cccc(-n5ccnc5)c4)n3)cc2)n1 the results were ASK1 primary -72 and ULK1 primary -92.
Screening c1cc(-c2ccnc(Nc3ccc(-c4nn[nH]n4)cc3)n2)cc(N2CCOCC2)c1 returned ASK1 primary -4 and ULK1 primary -24.
Nc1nc(Nc2ccncn2)cc(NC2CCN(Cc3ccccc3)CC2)n1 was read as ASK1 primary 0 and ULK1 primary 2.
Screening Cc1ncn(-c2ccc(Nc3ncc4ccnc(-c5ccccc5)c4n3)cc2)n1 returned ASK1 primary 2 and ULK1 primary 0.
`O=c1c(-c2ccc(O)cc2)coc2cc(O)cc(O)c12` gave ULK1 primary -3.
CC(C)n1cnc2c(Nc3ccccc3)nc(NCc3cccnc3)nc21 was read as ASK1 primary 3 and ULK1 primary 54*.
